Assay [1] can be described thus: Cytotoxicity counterscreen for inhibitors of SARS-CoV-2 cell entry (AID 1645845). Note: nearly all actives have a fitted effect of over 50% in size. The conditions noted are these: outcome: dose series up to 57.1 µM unless noted. The gist of the method: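 Counterscreen run in the same HEK293-ACE2 line as the pseudotyped-particle entry assay, without particles. Viability after 48 h at 37 C was read as ATP luminescence, scaled between cell-containing and cell-free wells.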
For orientation: Counterscreens check selectivity or assay interference.

A short description of assay [2]: Primary qHTS to identify inhibitors of SARS-CoV-2 cell entry (AID 1645846). Note: nearly all actives have a fitted effect of over 45% in size. Note: potency is the fitted concentration of half-maximal effect. The conditions noted are these: SARS-CoV-2 pseudovirus cell entry assay, luminescence; activity change, negative = inhibition: at 57.1 µM (top of the series) unless noted. The method, boiled down: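 Entry measured by luciferase signal 48 h after adding SARS-CoV-2-S pseudotyped MLV particles to HEK293-ACE2 cells preincubated 1 h with compounds. Normalisation: bald particles and spike particles.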
(In general: Quantitative high-throughput screening tests each substance at several concentrations.)

Assay [3] in a line: Primary qHTS for inhibitors of nuclear receptor binding SET domain protein 2 (NSD2) in an isogenic RCH-ACV NSD2 p.E1099K mutant (9B) (AID 1645876; active = well fitted curve in the direction sought with a large enough effect; an effect the other way counts as inactive or inconclusive; note: potency is the fitted concentration of half-maximal effect; nearly all actives have a fitted effect of over 70% in size).
A short description of assay [4]: Primary qHTS for inhibitors of nuclear receptor binding SET domain protein 2 (NSD2) in an RCH-ACV wild type WT cells (2C) (AID 1645877; active = well fitted curve in the direction sought with a large enough effect; an effect the other way counts as inactive or inconclusive; note: potency is the fitted concentration of half-maximal effect; nearly all actives have a fitted effect of over 70% in size).
The nature of assay [5]: KB-8-5-11 P-gp reporter qHTS against the NCATS DSHEA and TCM libraries (AID 1919977; active = well fitted curve in the direction sought with a large enough effect; an effect the other way counts as inactive or inconclusive; note: 0% is about no effect). The gist of the method:
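CellTiter-Glo luminescence measured viability after ~72 h exposure (37C, 5% CO2) of KB-8-5-11 cervical adenocarcinoma cells overexpressing P-gp. Colchicine was omitted during assay. Substances were tested as titrations.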

Each structure is given as a SMILES string. Results filed as inconclusive are left out. Active and inactive are the calls of the source. Unless noted, calls come from the whole dose curve.

44 molecules from PubChem BioAssay (NCATS) can be followed below.

On to `Cc1sc2c(c1C)C(c1ccc(Cl)cc1)=NC(CC(N)=O)c1nnc(C)n1-2` (stereo not given), for which the Potency entry in assay [1] was “inactive”. The activity change, negative = inhibition in assay [2] was -23.3%. In addition, the Potency in assay [3] is 0.105 µM (active); in assay [4], 0.132 µM (active). Turning to `O=c1oc2c(C3OCCCO3)c(O)ccc2c2c1CNCC2`, the Potency entry in assay [1] is “inactive”. Besides, the activity change, negative = inhibition in assay [2] is 1.62%. On to `CCCCN(CCCC)C(=O)CN1C[C@H](c2ccc3c(c2)OCO3)[C@@H](C(=O)O)[C@@H]1c1ccc(OC)cc1`, for which the activity change, negative = inhibition in assay [2] was -74.4%. As to `C[C@H]1[C@H](C)CC[C@]2(C(=O)O)CC[C@]3(C)C(=CC[C@@H]4[C@@]5(C)C[C@@H](O)[C@H](O)[C@@](C)(CO)[C@@H]5CC[C@]43C)[C@H]12`, the Potency entry in assay [1], in assay [2] and in assay [5] was “inactive” in each case. Take `CCCc1cc(C(=O)N[C@H](Cc2ccc(-c3cccc(OC(F)(F)F)c3)nc2)C(=O)N[C@@H]2CCNC2)sc1C`: in assay [2], the Potency was 31.6 µM (active). With `O=C(NCc1ccc(S(=O)(=O)c2cccc(C(F)(F)F)c2)cc1)c1cnc2[nH]ncc2c1`, the activity change, negative = inhibition in assay [2] was -97.3%. Consider `CN(C)CCOc1ccc(-c2nc(-c3ccc4c(c3)CC/C4=N\O)c(-c3ccncc3)[nH]2)cc1`, for which the Potency in assay [2] is 12.6 µM (active). For the molecule `CCCCc1nc2cc(/C=C/C(=O)NO)ccc2n1CCN(CC)CC`, the Potency entry in assay [2] was “inactive”. In the case of `Nc1ncnc2c1ncn2[C@@H]1O[C@H](CO)C[C@H]1O`, the activity change, negative = inhibition in assay [2] was -13%. Same read-out and setting: the same measure for `Nc1ncnc2c1C(=O)N(c1ccc(C3CCC(CC(=O)O)CC3)cc1)CCO2` (stereo not given): -0.016%; for `COc1ccc(S(=O)(=O)Nc2cc(-c3csc(C#N)c3)ccc2C)cc1`: -92%.

Consider `C=CC(=O)N1CC/C(=C\c2ccc(F)c([N+](=O)[O-])c2)C(=O)/C(=C/c2ccc(F)c([N+](=O)[O-])c2)C1`, for which the Potency in assay [2] was 0.891 µM (active). `COc1ccc(S(=O)(=O)N[C@@H](CNc2nc(C)nc(N3CCC(c4ccc5c(n4)NCCC5)CC3)c2C)C(=O)O)cc1`: the activity change, negative = inhibition in assay [2] is -3.98%.

For the molecule `O=C(NCC(=O)N1CC[C@H](NC2CCC(O)(c3ccc(-c4ncccn4)cn3)CC2)C1)c1cccc(C(F)(F)F)c1` (stereo not given in full), the activity change, negative = inhibition in assay [2] is -29.7%. On the same count and under the same terms, the same measure for `CC(C)(C)C(=O)N1N=CC[C@H]1c1ccccc1`: -3.46%; for `COc1ccc([C@@H](O)[C@@H](C)Oc2ccc([C@H]3O[C@H](c4ccc(O[C@H](C)[C@H](O)c5ccc(OC)c(OC)c5)c(OC)c4)[C@H](C)[C@H]3C)cc2OC)cc1OC`: -95.6%. Take `Cc1cc2c(F)c(Oc3ncnn4cc(OCC(C)OC(=O)C(C)N)c(C)c34)ccc2[nH]1` (stereo not given): in assay [2], the Potency is 11.2 µM (active). Consider `Cc1c(NC(=O)c2cc(C(N)=O)nc3cc(F)ccc23)c(C(F)(F)F)nn1Cc1ccc(C#N)cc1`, for which the activity change, negative = inhibition in assay [2] is -65.9%. The same measure, in the same setting: in the case of `COc1cc2c(cc1OCCCN1CCCC1)N=C(N)C21CCC1` it was -8.97%. For `Cc1nc2ccc(C(=O)N3CCC4(CC3)CC(=O)c3c(cnn3C(C)C)C4)cc2[nH]1`, in assay [2], the Potency is 14.1 µM (active). On the same count and under the same terms, in the case of `CC1(C)C(N(O)C(=O)Nc2ccc(Cl)cc2)N(c2ccc(Cl)cc2)C(=O)N1CC(=O)N/N=C/C=C/c1ccc([N+](=O)[O-])o1` (stereo not given) it was 17.8 µM (active). `COc1ccccc1C(=O)Nc1cc2c(cc1N1CCNC[C@H]1C)n(C)c(=O)n2C`: the activity change, negative = inhibition in assay [2] was -55.2%.

Regarding `NC(=O)c1ccc2nc(-c3ccc(C4(N)CCC4)cc3)c(-c3ccccc3)n2n1`, the Potency in assay [2] was 25.1 µM (active).

Regarding `Nc1nccc(-c2c(-c3ccc(F)cc3)ncn2C2CCCCC2)n1`, in assay [2], the Potency entry was “inactive”. Regarding `CC[C@@H](C)Nc1cc(C(=O)NC2CC3CCC(C2)N3c2ccc(C(=O)C3CC3)cn2)c(C)cc1C(N)=O` (stereo not given in full), in assay [2], the Potency is 1 µM (active). As for `COc1cc2ncnc(Oc3cccc(NC(=O)Nc4cc(C(C)(C)C(F)(F)F)on4)c3)c2cc1OC`, the activity change, negative = inhibition in assay [2] was -20.7%. Consider `CC(C)NC(=O)COc1cccc(-c2nc(Nc3ccc4[nH]ncc4c3)c3ccccc3n2)c1`, for which, in assay [2], the activity change, negative = inhibition is -14.8%. Turning to `CC(C)n1cc(-c2ccc3c(c2)N(C)CC3)c2c(NS(=O)(=O)c3ccn(C)n3)ccnc21`, the activity change, negative = inhibition in assay [2] is -1.94%. As for `Cc1ccc(NC(=O)NCc2ccc3c(c2)CN(C2CCC(=O)NC2=O)C3=O)cc1Cl` (stereo not given), the activity change, negative = inhibition in assay [2] is -96.8%.

With `COC[C@@H](c1ccc(C(F)(F)F)cc1)N1CCN(C2(C)CCN(C(=O)c3c(C)ncnc3C)CC2)C[C@@H]1C`, the activity change, negative = inhibition in assay [2] is -12.7%. As to `CC(C)(O)CS(=O)(=O)Nc1ccc2c(c1)CCN(C(=O)COc1cccnc1)C2`, the activity change, negative = inhibition in assay [2] was -97.4%.

As to `COc1cc2nccc(Oc3ccc(NC(=O)c4cn(C(C)C)c(=O)n(-c5ccc(F)cc5)c4=O)cc3F)c2cc1OC`, the Potency entry in assay [2] was “inactive”. Turning to `[2H]c1nc(C)nc([2H])c1-c1cc(NC[C@@H](C)c2cccc3c(C(=O)NC)ccnc23)ncn1`, in assay [2], the activity change, negative = inhibition came out at 0.426%. On to `NS(=O)(=O)c1ccc(S(=O)(=O)Nc2cccc3c(Cl)c[nH]c23)cc1`, for which, in assay [2], the activity change, negative = inhibition was -3.77%. Same read-out and setting: in the case of `C[C@@H](Oc1ccc2[nH]nc(/C=C/c3cnn(CCO)c3)c2c1)c1c(Cl)cncc1Cl` it was -97.5%. Same read-out and setting: in the case of `CC1(C)CCC2(CC1)N[C@@H](C(=O)N[C@@H]1CC[C@@H](C(N)=O)OC1)[C@H](c1ccnc(Cl)c1F)[C@]21C(=O)Nc2cc(Cl)ccc21` it was -20.9% [at 37.9 µM].

For the molecule `N#C[C@@H]1C[C@@H]2C[C@@H]2N1C(=O)[C@@H](N)C12CC3CC(CC(O)(C3)C1)C2`, the activity change, negative = inhibition in assay [2] was -14.2%. `Cn1cc(-c2cnn3c(N)c(Br)c([C@@H]4CCCNC4)nc23)cn1`: in assay [2], the Potency is 35.5 µM (active). For the molecule `O=C(O)C[C@H]1CCc2c1[nH]c1ccc(OCc3ccc(C4CCCC4)c(C(F)(F)F)c3)cc21`, the activity change, negative = inhibition in assay [2] is -95.5%. In the case of `C=C1C(=O)O[C@@H]2[C@H]3O[C@]3(C)CC/C=C(\C)CC[C@@H]12`, the Potency in assay [2] was 22.4 µM (active). `CC(=O)c1cnc2ccc(-c3cc(Cl)c(O)c(Cl)c3)nc2c1NC1CCC(CN(C)C)CC1` (stereo not given): in assay [2], the activity change, negative = inhibition was -98.1% [at 11.3 µM]. Same read-out and setting: the same measure for `O=C(CCCCCCNC(=O)c1cnc(N(c2ccccc2)c2ccccc2Cl)nc1)NO`: 2.82%. Take `Cc1c(O)cccc1C(=O)NC(CSc1ccccc1)C(O)CN1CC2CCCCC2CC1C(=O)NC(C)(C)C` (stereo not given): the Potency in assay [2] is 31.6 µM (active). On to `COc1ccc2[nH]c(S(=O)Cc3ncc(C)c(OC)c3C)nc2c1` (stereo not given), for which, in assay [2], the activity change, negative = inhibition was -98.9%.
